# The full ranking holds about 33,000 sequences; the median of “E-score (-0.5 to 0.5)” is about -0.053, and the highest 2% start at about 0.37. The list comes from a sample in which the highest values are over-represented; it also holds similar and randomly drawn sequences.
# Target: Hap1 (UniProt P0CE41)
# Test: PBM E-score (8-mer binding enrichment) (E-score (-0.5 to 0.5)); higher = stronger / more preferred TF binding
# Details: protein concentration: 200 nM; construct: GST-DNA-binding domain
# Method: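 Universal 'all 10-mer' protein binding microarrays (Agilent AMADID 015681) probed with GST-tagged S. cerevisiae TFs (full-length or DBD) made by in vitro transcription/translation (PURExpress), about 100-200 nM. Bound TF was detected with fluorescent anti-GST. Each ungapped 8-mer (which stands for itself and its reverse complement) is scored by the PBM enrichment score (E-score), a modified Wilcoxon-Mann-Whitney statistic from -0.5 to +0.5, computed with the Universal PBM Analysis Suite. Scale: above 0.35 generally sequence-specific binding.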
# Sequence of UniProt P0CE41 (P0CE41 whole entry): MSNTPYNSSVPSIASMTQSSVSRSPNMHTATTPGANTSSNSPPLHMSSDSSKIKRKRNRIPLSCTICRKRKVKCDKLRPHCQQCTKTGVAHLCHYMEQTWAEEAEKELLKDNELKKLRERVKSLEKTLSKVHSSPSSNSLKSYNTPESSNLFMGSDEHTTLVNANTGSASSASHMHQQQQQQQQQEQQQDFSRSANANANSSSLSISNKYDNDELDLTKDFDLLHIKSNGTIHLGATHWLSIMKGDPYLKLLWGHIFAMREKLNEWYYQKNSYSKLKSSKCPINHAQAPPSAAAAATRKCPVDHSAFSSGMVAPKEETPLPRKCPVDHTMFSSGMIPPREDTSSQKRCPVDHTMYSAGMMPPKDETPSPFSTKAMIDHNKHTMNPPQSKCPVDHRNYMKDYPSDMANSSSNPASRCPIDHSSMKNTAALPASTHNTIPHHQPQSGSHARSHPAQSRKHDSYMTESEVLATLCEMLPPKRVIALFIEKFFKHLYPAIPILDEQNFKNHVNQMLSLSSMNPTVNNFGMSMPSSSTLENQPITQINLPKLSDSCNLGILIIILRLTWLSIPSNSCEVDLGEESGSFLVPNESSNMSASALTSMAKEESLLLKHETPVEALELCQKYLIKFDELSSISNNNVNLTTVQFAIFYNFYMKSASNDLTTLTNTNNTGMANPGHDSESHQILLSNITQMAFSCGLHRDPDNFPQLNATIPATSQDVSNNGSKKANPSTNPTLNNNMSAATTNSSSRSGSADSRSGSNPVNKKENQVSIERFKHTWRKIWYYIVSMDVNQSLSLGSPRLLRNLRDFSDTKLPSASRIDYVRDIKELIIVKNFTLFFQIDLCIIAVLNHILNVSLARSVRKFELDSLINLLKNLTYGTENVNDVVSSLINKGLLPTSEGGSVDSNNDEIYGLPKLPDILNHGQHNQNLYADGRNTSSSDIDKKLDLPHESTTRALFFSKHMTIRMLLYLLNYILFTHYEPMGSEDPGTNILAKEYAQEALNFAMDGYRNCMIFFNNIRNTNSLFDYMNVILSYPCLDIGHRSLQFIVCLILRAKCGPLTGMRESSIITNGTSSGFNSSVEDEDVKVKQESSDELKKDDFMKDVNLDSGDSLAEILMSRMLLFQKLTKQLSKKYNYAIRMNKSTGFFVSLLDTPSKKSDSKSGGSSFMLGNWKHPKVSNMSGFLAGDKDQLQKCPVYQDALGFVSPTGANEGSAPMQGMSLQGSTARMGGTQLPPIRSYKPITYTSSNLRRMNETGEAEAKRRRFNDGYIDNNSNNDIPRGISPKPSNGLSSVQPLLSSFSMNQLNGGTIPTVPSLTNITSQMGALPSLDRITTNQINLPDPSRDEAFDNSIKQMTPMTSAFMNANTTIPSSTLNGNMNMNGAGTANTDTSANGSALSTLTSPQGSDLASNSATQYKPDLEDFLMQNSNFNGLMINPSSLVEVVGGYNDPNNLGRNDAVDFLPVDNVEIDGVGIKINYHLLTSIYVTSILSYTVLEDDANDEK
row,Sequence,PBM E-score
1,AGATCCGA,0.359
2,CTAGCGTC,-0.0893
3,GGTAACAA,0.13
4,ACCAGTGA,-0.18
5,CGGGTGGC,0.152
6,AGCCCCCG,0.185
7,CGCTCACG,0.118
8,AATGCCGC,0.295
9,GAAGGCAA,-0.137
10,CATTCCGA,0.294
11,GCTCTACA,-0.124
12,CGTCTGAC,-0.045
13,CATCCTCA,-0.154
14,CTACCCGA,0.161
15,CCAAATTC,-0.0397
16,GTCCGATA,0.463
17,TAATTAGA,0.0224
18,CGCTCGTA,0.0559
19,ACATCCTG,-0.0661
20,TGAAGGCA,-0.35
21,ATCTAAGC,-0.0574
22,CCGACCGA,0.422
23,GGGACCTA,0.116
24,CACCATCG,-0.192
25,CGCGGCAG,0.1

row,Sequence,PBM E-score
1,ACGGAAAC,0.287
2,CTCCGCAG,0.216
3,AAGCCCGG,0.407
4,CGCAGGAG,-0.0823
5,CCCGATAA,0.417
6,CCGGCCTC,0.182
7,AGGCGCCC,-0.0775
8,GTGGCCAC,0.203
9,CAACCGGA,0.316
10,AGGCGCAC,-0.0853
11,CGGCCGAA,0.449
12,AACGCGGG,0.267
13,GCTTTCCA,-0.11
14,GAACCCGA,0.23
15,CCAATCTC,0.00791
16,AAACCAAG,-0.0855
17,CGGGAATA,0.458
18,GCACGGAA,0.215
19,AACCGAAT,0.301
20,AGACTGAG,-0.208
21,GTCCGCAC,0.237
22,AGGTTTTA,0.0786
23,CGGCCGGA,0.436
24,CCCCGACC,0.238
25,TTCCGCAA,0.263

row,Sequence,PBM E-score
1,ACTATGCA,-0.16
2,CTCCGGCC,0.358
3,GCATCTTA,-0.0356
4,ATACCCCC,0.283
5,ATGCCGGG,0.217
6,ATAGCCAG,-0.293
7,ACGCCCAA,-0.133
8,TACGGAAA,0.316
9,CCTCAAGG,-0.168
10,ATGACGAG,-0.168
11,AGGGGCGG,0.235
12,CACGGATA,0.298
13,CAGAACAA,-0.101
14,CGCGTCAC,-0.174
15,CCCCTGTA,-0.154
16,GTCCGAAA,0.421
17,CGGCTAGC,0.0611
18,AAACACCT,-0.0632
19,ACGCCGGC,0.405
20,AGCCGGGA,0.231
21,ACTTGAGA,-0.185
22,CGGTGAGA,0.12
23,CGCGTAAA,0.188
24,AAACAGCC,-0.0624
25,AAATCGGC,0.303

row,Sequence,PBM E-score
1,CGGAGGTC,0.261
2,CTGCCCGA,0.202
3,ACTTCCGA,0.31
4,AAGCTCCG,0.411
5,AGTTCCGG,0.394
6,CGGCGTTA,0.476
7,AGCAGCTG,-0.167
8,ATTTCGGG,0.29
9,GTGGCGGA,0.136
10,CAATCCCG,0.272
11,AGCCCCGG,0.373
12,AACTCGCG,0.0253
13,TCCGAGGA,0.384
14,GTCACCCA,-0.158
15,CACCTGTA,-0.173
16,CATAGGCG,-0.196
17,CATCTCCA,-0.0795
18,CAGTTTCA,-0.241
19,CCGGGACG,0.199
20,ACTGGGAG,-0.0791
21,AGAGCGAT,0.0667
22,TCGATAAA,0.146
23,GGGAGTTA,0.247
24,CGGCTATA,0.383
25,GGCCGGGA,0.336

row,Sequence,PBM E-score
1,AGAGATAC,-0.0992
2,CGAGTTAC,-0.0647
3,ACGCCGGG,0.306
4,CTCGGATC,0.383
5,AGCGATAC,0.065
6,TAGGCTAA,-0.138
7,CTCGTAGC,-0.117
8,CCGTCCGA,0.399
9,CGGATTAG,0.305
10,ACCGCAGT,0.106
11,AGCGCACC,0.149
12,GCTTCACC,-0.12
13,CATGCCGA,0.17
14,ACGGAGAT,0.445
15,AGGACCCG,0.218
16,CCGGATTA,0.383
17,CCGGACTA,0.404
18,AATGCCTC,-0.116
19,CGGTCCGC,0.317
20,AAAACCCT,-0.0696
21,GCCAGGAA,-0.262
22,CGGTCGTC,0.165
23,ACCCTCAG,-0.197
24,GCTCGGAA,0.335
25,TAAGGTCA,-0.193

row,Sequence,PBM E-score
1,CCGCACCC,0.209
2,ATCTGCCG,0.318
3,CCCCGAAC,0.291
4,TAGACCCA,-0.194
5,CGGATATC,0.39
6,ACTTCGGC,0.377
7,AGCCGGCG,0.352
8,AATCCGAG,0.338
9,CCAAATGA,0.00146
10,CTAAGAGC,-0.0334
11,CTTCCGGA,0.404
12,AACACCGG,0.409
13,CGGACCCA,0.346
14,CCCGCCGA,0.323
15,AGTTCCTG,-0.178
16,CGGTTCTA,0.276
17,TGAGTTAA,-0.188
18,CCTCCGTC,0.113
19,ACTCCGCC,0.306
20,CCATCCGG,0.254
21,CCCGGACC,0.361
22,TCCCCGGA,0.377
23,TCGCCCGA,0.362
24,AATCATTC,-0.0493
25,ACTCGGAG,0.305

row,Sequence,PBM E-score
1,TGCCGTAA,0.0155
2,TACCGATA,0.378
3,AGGAGTTA,0.292
4,CTGGCTTC,-0.194
5,GGAGTTAA,0.429
6,GGATATAC,0.319
7,TAGATAGA,-0.111
8,CCCAATTC,-0.135
9,CGACCGGA,0.412
10,AGGACAAA,-0.016
11,AGTTATCC,0.106
12,GGGCCGGA,0.355
13,ATTTCCGG,0.459
14,CCTCCGAG,0.335
15,AATTTCCC,0.06
16,AAGTCCGC,0.427
17,CCCCGAGA,0.319
18,CCGGTAAC,0.36
19,AGGATATC,0.155
20,GGCCGGAA,0.363
21,TCCAAGGA,0.0272
22,AGCTCGAC,-0.227
23,GGGCCCGA,0.317
24,GGTTCCAA,0.14
25,CTCCCGGC,0.33

row,Sequence,PBM E-score
1,GATGAGGC,-0.0801
2,CCCGGGCA,0.376
3,AAATCGGG,0.246
4,AGAATCAT,-0.259
5,GCTCCGAC,0.212
6,AAGCTCCT,-0.0999
7,AAGTCGAG,-0.359
8,CAGTCGAA,-0.204
9,GCCCCGGA,0.391
10,CGGACCAG,0.304
11,CATCGGCG,0.264
12,GGAATTAA,0.419
13,AGCGGTCG,0.123
14,AATAGATA,-0.00886
15,TCAGCAAA,-0.157
16,ACACCGGA,0.395
17,CCCCGGGC,0.36
18,ACGGGCCC,0.214
19,CCCTCCGG,0.331
20,CCTGCCGA,0.156
21,ACTCCGTG,0.292
22,ATGACCGA,0.378
23,AATAGCAT,-0.0964
24,AAATCCGA,0.457
25,ACCGGACT,0.408

row,Sequence,PBM E-score
1,CCGGCCCA,0.231
2,TCCGAGAA,0.381
3,ATGGCAGA,0.089
4,TACGCCTA,-0.258
5,GGGATACC,0.196
6,CGCCGAGA,0.37
7,AAACTCCT,-0.1
8,CTACCGGC,0.29
9,ACATCCAT,-0.093
10,AACTCCGC,0.389
11,CCTTCGGA,0.364
12,CCGCGGTA,0.303
13,CGTCCGGA,0.443
14,ACCAAGCG,0.0447
15,CCGGAGAA,0.428
16,GGGGTTAA,0.386
17,TCCGAAAA,0.393
18,GAATCCGC,0.179
19,CCCGGAGC,0.354
20,TAAAAGGA,-0.0643
21,CTCTACAG,-0.311
22,GTCCACTA,-0.102
23,CAAGAGAC,-0.289
24,CCGGGAAA,0.338
25,AGTCAAAG,-0.13

row,Sequence,PBM E-score
1,ATCGGAAA,0.426
2,CACCCCAC,-0.026
3,GTCGATAA,-0.0382
4,GCATCGGA,0.383
5,CCGACGAG,0.259
6,GGCGCCGA,0.313
7,CGGACATA,0.489
8,AGGGAGAA,-0.0602
9,TGAGCCAA,-0.233
10,GGGTTTTA,0.288
11,CCCAGGCG,-0.125
12,TCCTGCCA,-0.12
13,GTCAGCAA,-0.157
14,ACAGATCA,-0.0146
15,AAATTCCG,0.376
16,CGCGCTTA,0.209
17,GGTCCGAA,0.434
18,AACAGATC,-0.0165
19,ATTCCCCG,0.286
20,CAAGTCCG,0.39
21,ATCCGGCA,0.329
22,ATCTAGCG,0.00616
23,CATATCGA,0.0363
24,CGCCCGCA,0.189
25,AGGCGGAA,0.0183

row,Sequence,PBM E-score
1,ATGCGCGA,0.188
2,GCGATACA,0.0344
3,AGCCCTTA,-0.128
4,AGCTCGGG,0.363
5,CCTCCGAC,0.28
6,ACCGGCGT,0.282
7,TCGTAAAA,0.0494
8,GCCGATCA,0.263
9,AATCGGCT,0.314
10,CCATAGGA,-0.258
11,CCCGGGGA,0.359
12,ACGGCCTG,-0.0121
13,GCGACAGC,0.0479
14,AATACGCG,0.0739
15,AAGTCCGG,0.47
16,AACGGAGT,0.373
17,CTCCTAAC,-0.191
18,ATATCGTA,0.11
19,CGATATAA,0.308
20,GCCGACCC,0.139
21,CGACCGAG,0.371
22,CAACAGAA,-0.227
23,GTTTCCAA,-0.238
24,CACCGGAA,0.398
25,AAACGCCC,0.263

row,Sequence,PBM E-score
1,CTACTCCA,-0.0772
2,CCCGGTAC,0.296
3,AGCACTAT,-0.257
4,GATATCGC,0.304
5,GGGTCCGA,0.38
6,GTCAGTCA,-0.172
7,AACGGAGA,0.357
8,ATACGGTG,0.0257
9,GACATCCA,-0.175
10,TCGGATAA,0.374
11,ACCCAGTA,-0.253
12,CCTTGAAC,-0.1
13,CCCGCACC,0.151
14,ATGCACAT,-0.225
15,CGGTTTAA,0.168
16,CCTCCTCA,-0.13
17,AACAGGCT,-0.152
18,CGTGAAAC,-0.0905
19,GCGACGGA,0.258
20,AGGTACGG,0.0524
21,ACGTCCGA,0.386
22,AGAGCCGG,0.263
23,AAGCCGGT,0.332
24,ATCCCCCG,0.366
25,GGCATAAA,0.102

row,Sequence,PBM E-score
1,ATCGTCCC,0.0149
2,CGCCGGTA,0.345
3,AATATCCA,0.0415
4,CATCCGGG,0.278
5,AGGTCCTG,-0.0186
6,AACCTCGC,-0.0117
7,CGGGGGTA,0.425
8,GGAATCAC,0.196
9,ACCTCCGA,0.391
10,GGCGATAC,0.265
11,CGTTCGGC,0.291
12,GATCCGTA,0.225
13,GCCGATGA,0.373
14,GGTGTGGA,-0.00568
15,TAACTTAA,0.0501
16,ATCGGGCG,0.36
17,CTTCCGAA,0.324
18,TTCGGAAA,0.389
19,GCTGCTCA,-0.241
20,ACTTATCA,-0.148
21,CACGTCAC,-0.125
22,CACCGGTA,0.376
23,ATATCGGG,0.436
24,CAGTGTTC,-0.0181
25,ACTGTACG,-0.167

row,Sequence,PBM E-score
1,AGTCCGAC,0.36
2,ACTATCAA,0.0295
3,AAGCGTAC,-0.292
4,CACGCCAA,-0.148
5,GCGGCTCA,0.073
6,CGGCTGTC,0.175
7,AATCGGAA,0.364
8,AGGAAAGA,-0.275
9,CATTGAAA,-0.0176
10,AGGGCCTA,0.0252
11,GCCCGGTA,0.38
12,CTGACTTC,-0.0182
13,CCCAGAGA,-0.226
14,GAAACCGA,0.274
15,ATCCGTCA,0.212
16,AGTCCGAG,0.428
17,GCCCCGGC,0.25
18,CCGGAGCA,0.418
19,AGCGCCGA,0.372

# — the supplement of paper PMC3334620
